From PubChem
The entries come from a sample that favours hits as a whole.
HT1080NT lethal = qHTS for induction of synthetic lethality in tumor cells producing 2HG: qHTS for the HT-1080-NT fibrosarcoma cell line; AID 686970, 2013; Potency, µM (highest dose often 46.1 µM), for inactives: top-dose activity, negative = less viability, most hits filed as cytotoxic; 1.6% of 360,000 active; HT-1080-NT fibrosarcoma viability, CellTiter-Glo ATP luminescence, 48 h;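 also: NT is the 2HG producing partner of a matched IDH1 knockdown line; potency is read from the fitted curve at half-maximal effect; 0% = DMSO-treated cells and -100% = media-only wells without cells; nearly all actives have a fitted effect of over 55% in size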
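750 cells/well, RPMI + 5% FBS; 2 h settle, compound pin-transfer, 48 h at 37 degrees C. CellTiter-Glo 10 min RT, luminescence. Normalized to DMSO and media-only wells.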
TDP1 cell CPT = qHTS for Inhibitors of human tyrosyl-DNA phosphodiesterase 1 (TDP1): qHTS in cells in presence of CPT. AID 686979, 2013. 12% of 420,000 active. Potency, µM (titrated, usually from 46.2 µM), inactives show at the highest dose activity change, negative = growth inhibition, hits mostly inhibitors. chicken DT40 Tdp1-/-;hTDP1 cells + 20 nM CPT, ATP luminescence, 48 h; also: potency is read from the fitted curve at half-maximal effect; nearly all actives have a fitted effect of over 55% in size
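Cell growth measured by CellTiter-Glo luminescence after a minimum 48 h, 37 C compound exposure with 20 nM CPT in Tdp1-knockout DT40 cells stably expressing hTDP1, seeded 400/well; qHTS titration format.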
ALOX12 inh = Primary qHTS assay for inhibitors of human arachidonate 12S-lipoxygenase (ALOX12): Round 2. Polyunsaturated fatty acid lipoxygenase ALOX12 (Homo sapiens), P18054. purified 12hLO, xylenol orange hydroperoxide absorbance. Potency, µM (top dose mostly 108 µM), without a hit: at the top dose activity change, negative = inhibition, most hits filed as inhibitors. 1.1% of 580,000 active; also: potency is read from the fitted curve at half-maximal effect
Target sequence (P18054 whole entry, looked up): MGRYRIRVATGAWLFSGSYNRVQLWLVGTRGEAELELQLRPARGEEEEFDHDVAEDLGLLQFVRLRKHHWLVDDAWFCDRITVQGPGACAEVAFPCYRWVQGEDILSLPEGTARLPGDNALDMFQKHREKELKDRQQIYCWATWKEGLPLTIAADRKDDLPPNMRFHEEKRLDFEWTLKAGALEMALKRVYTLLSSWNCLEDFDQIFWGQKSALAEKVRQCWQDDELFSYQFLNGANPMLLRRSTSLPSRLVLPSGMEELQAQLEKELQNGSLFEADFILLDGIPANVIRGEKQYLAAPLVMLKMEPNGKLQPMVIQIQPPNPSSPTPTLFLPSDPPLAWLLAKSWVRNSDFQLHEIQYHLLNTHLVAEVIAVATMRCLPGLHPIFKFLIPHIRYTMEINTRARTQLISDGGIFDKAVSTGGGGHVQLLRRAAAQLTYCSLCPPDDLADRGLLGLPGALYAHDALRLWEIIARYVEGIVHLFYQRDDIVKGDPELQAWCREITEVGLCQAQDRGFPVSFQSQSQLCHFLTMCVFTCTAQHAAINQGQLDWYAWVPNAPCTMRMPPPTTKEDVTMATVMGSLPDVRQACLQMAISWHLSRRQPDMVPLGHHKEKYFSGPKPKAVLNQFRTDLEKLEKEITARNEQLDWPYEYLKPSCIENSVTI
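Hydroperoxide product was detected by ferrous iron/xylenol orange as the 573 to 405 nm absorbance ratio. Arachidonic acid at 40 uM (final) was turned over for 30 min at room temperature by 150 nM human 12hLO, pH 7.0 Hepes buffer, after 15 min compound preincubation.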
IL-1B inflam inh = qHTS for Inhibitors of Inflammasome Signaling: IL-1-beta AlphaLISA Primary Screen. THP-1 LPS/ATP IL-1B secretion, AlphaLISA, 16 h; active compounds read low. activity change, % at 57.5 µM. 4.7% of 360,000 active. AID 743279, 2014; in the data active = activity change below about -50%; inconclusive = mostly about -30% to -49%
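THP-1 cells pretreated 1 hr with compounds (up to 57.5 uM final), then stimulated with LPS (250 ng/mL final) plus ATP (1.25 mM final); secreted IL-1B measured by AlphaLISA after 16 hr, decreased signal indicating inhibition.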
DT40 TDP1 no CPT = qHTS for Inhibitors of human tyrosyl-DNA phosphodiesterase 1 (TDP1): qHTS in cells in absence of CPT; DT40 Tdp1-/- hTDP1 cells, no CPT, ATP luminescence, 48 h; Potency, µM (highest dose often 46.2 µM), inactives show at the highest dose activity change, negative = growth inhibition, usual class: inhibitors; 15% of 420,000 active; AID 686978, 2013; also: potency is read from the fitted curve at half-maximal effect; nearly all actives have a fitted effect of over 55% in size
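Stably hTDP1-transfected Tdp1-null chicken DT40 cells were treated with library compounds minus camptothecin and grown for at least 48 hr at 37 °C, after which cellular ATP was quantified by luminescence.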
HT1080 IDH1KD tx = qHTS for induction of synthetic lethality in tumor cells producing 2HG: qHTS for the HT-1080-IDH1KD cell line; Potency, µM (highest dose often 46.1 µM), without a hit: at the highest dose activity, negative = toxicity, actives largely listed as cytotoxic; AID 686971, 2013; HT-1080 IDH1 knockdown viability, ATP luminescence, 48 h; 2% of 360,000 active;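 also: potency is read from the fitted curve at half-maximal effect; 0% = DMSO wells and -100% = cell-free medium wells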
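% activity derives from luminescence (CellTiter-Glo), normalised to DMSO and no-cell wells. HT-1080-IDH1KD cells, 750/well, had 48 h compound exposure at 37 °C.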
Numbers without * were called inactive; ? = inconclusive; . = no result given; [ ] = dose if it differs, or a comment. Unless noted, calls follow the shape of the dose curve; as a rule, active = well fitted curve in the direction sought with a large enough effect; inconclusive = small, poorly fitted or top-dose-only effect, or another doubt; inactive = no such curve, though single readings can be large; an effect the other way counts as inactive or inconclusive. Unless noted, % is scaled to controls: 0 for no effect and ±100 for the full control effect.

SMILES	HT1080NT lethal	TDP1 cell CPT	ALOX12 inh	IL-1B inflam inh	DT40 TDP1 no CPT	HT1080 IDH1KD tx
Cc1[nH]c2ccccc2c1C(=O)C(=O)N1CC=C(c2ccccc2)CC1	?	15µM*	16%	-14	23µM*	21µM*
Cc1ccccc1NC1(c2nnnn2-c2ccccc2)CCCC1	.	.	-26%	.	.	.
CC(=O)c1ccc(S(=O)(=O)N2CCN(c3nc(-c4ccccc4)nc4ccccc34)CC2)cc1	.	-17%	.	.	?	.
COCCNC(=O)CS(=O)(=O)Cc1nc(-c2cccc(OC)c2)oc1C	.	.	-2%	.	.	.
CCOC(=O)COc1c(Br)cc(/C=C2\SC(=O)N(CC(=O)N3CCCC3)C2=O)cc1OC	9%	-23%	14%	-51*	-23%	9%
CCOc1ccc(S(=O)(=O)[C@H]2CS(=O)(=O)C[C@@H]2N2CCN(c3ncccn3)CC2)cc1	.	.	23%	.	.	.
CCc1c(O)nc(SC2CC(=O)N(c3ccc(F)c(Cl)c3)C2=O)[nH]c1=O (stereo not given)	10%	18%	?	27	8%	14%
O=C1C(Cl)=C(NCCCN2CCOCC2)C(=O)c2ccccc21	-18%	18µM*	?	-96*	13µM*	?
C[C@@H]1CC=C[C@H]2[C@H]1C(=O)N(Cc1ccccc1)[C@H]2c1ccc(-c2ccoc2)cc1F	?	?	?	11	?	-18%
COc1ccc(-c2noc(C3CCCN(C(=O)Nc4ccccc4)C3)n2)cc1 (stereo not given)	-14%	26µM*	-8%	-2	?	-2%
Cc1c(NC(=O)c2cccc3c(Cl)cccc23)cccc1-c1nc2ccccc2o1	.	15µM*	-15%	.	21µM*	.
CCn1c(=O)c2c(nc3n2CC(C)CN3CCc2ccccc2)n(C)c1=O (stereo not given)	-15%	21µM*	-28%	-1	?	1%
O=C1C=C(c2ccc(Oc3ccccc3)cc2)C[C@@H](c2ccc(F)cc2)C1	-3%	18µM*	2%	?	?	0%
CCCCNC(=O)CC(c1cccc(OC)c1)c1c[nH]c2ccccc12 (stereo not given)	.	.	-1%	.	.	.
c1ccc(-n2nccc2CN2CCC3(CCNCC3)C2)cc1	.	.	34%	.	.	.
CC1(c2ccc(O)cc2)NC(=O)N(c2ccccc2)N1 (stereo not given)	5.8µM*	33%	?	0	2%	10µM*
Cc1csc(NC(=O)c2cc[n+]([O-])cc2)n1	0%	-4%	6%	-4	3%	-15%
CC(C)(C)CC(=O)NC[C@H]1OC[C@@H](NC2CCC2)[C@@H]1O	.	.	1%[176 µM]	.	.	.
O=c1c2cc(C(F)(F)F)ccc2sn1-c1ccccc1	-16%	5.2µM*	-71%	2	5.2µM*	-5%
CC(C)C(N)c1csc(Nc2cc(Oc3ccccc3)ncn2)n1 (stereo not given)	?	?	34%	-91*	?	?
CCN(CC(=O)Nc1c(F)cccc1F)C(=O)c1cc(-c2cccs2)nn1-c1ccccc1	8%	?	6%	-13	18µM*	1%
COc1ccccc1-c1nn2c(-c3ccco3)nnc2s1	-3%	?	-4%	-27	18µM*	-17%
O=C(NC1CCCCCCC1)C1(c2ccccc2)CCC1	.	.	0%	.	.	.
CCCN1C(=O)/C(=C\C=C2\N(CC)c3ccccc3C2(C)C)SC1=S	0%	16µM*	-17%	6	13µM*	4%
CC(C)C[C@@]12C(=O)N(c3cccc(Cl)c3)C(=O)N1[C@H](c1ccc(Br)cc1)[C@@H]1C(=O)N(C(C)(C)C)C(=O)[C@@H]12	6%	?	-56%	-21	?	7%
SMILES	HT1080NT lethal	TDP1 cell CPT	ALOX12 inh	IL-1B inflam inh	DT40 TDP1 no CPT	HT1080 IDH1KD tx
COC(=O)c1c(C)oc2ccc(N(C(=O)c3ccncc3)S(=O)(=O)c3cc(C)ccc3C)cc12	.	.	-1%	.	.	.
C=C(C)CCC1(C)NC(=O)N(c2ccccc2)N1 (stereo not given)	9.2µM*	-2%	?	.	-18%	15µM*
CCOC(=O)N1CCN(C(=O)CCC(=O)c2ccc(OCC)cc2)CC1	18%	8%	4%	21	-15%	22%
Cc1cccc(NS(=O)(=O)c2ccc(C(=O)NCC3(N4CCCCC4)CCCCC3)cc2)c1C	-18%	21µM*	?	-53*	15µM*	?
CCc1ccc2c(CN3CCC4(CC3)OCCO4)cc(=O)oc2c1	.	.	9%	.	.	.
COc1ccc(Cn2c(CCC(=O)Nc3cc(OC)c(OC)c(OC)c3)nc3cccnc32)cc1	.	16µM*	-21%	.	?	.
Cc1ccc(C(=O)Nc2ccc(F)cc2)cc1S(=O)(=O)N1CCOCC1	.	?	-22%	.	?	.
Cc1nc(Cl)sc1C(=O)Nc1ccc(C(F)(F)F)cc1	2%	-21%	40%	-65*	-8%	1%
Cc1cc(F)ccc1-c1cccc(COc2cnc3c(ccn3CC(=O)O)c2)c1	.	.	-19%[176 µM]	.	.	.
COc1cc(NC(=O)c2nccn2C)cc(C(=O)Nc2cccc(C(F)(F)F)c2)c1	?	?	?	61	6.5µM*	?
COc1cc(F)cc(-c2ccc3c(c2)c(C#Cc2ccsc2)c(-c2cc(OC)cc(OC)c2)n3C)c1	8%	?	5%	-11	15µM*	0%
CC(=O)c1cccc(NC(=O)CSc2nncn2CCc2cccs2)c1	.	.	-6%	.	.	.
CC(=O)Nc1ccc(NC(=O)CCc2ncc(-c3ccc(F)cc3F)o2)cc1	.	.	-3%	.	.	.
COCCCNC(=O)c1oc2c(c1C)-c1nn(Cc3ccc(Cl)cc3)cc1CC2	.	23µM*	?	.	18µM*	.
CCOc1ccc(-n2c(Cc3ccccc3)nnc2SCc2nc(-c3ccccc3OC)no2)cc1	.	?	-2%	.	16µM*	.
CCc1ccc(NC(=O)Cn2c(=O)c3cccn3c3ccccc32)cc1	?	16µM*	?	-1	4.1µM*	?
